This is an account of results in PubChem BioAssay (NCATS).

A number with no mark means an inactive call. Inconclusive results are not listed. Calls of active or inactive are those of the source. Unless noted, calls come from the whole dose curve; as a rule, active = well fitted curve in either direction with a large enough effect (not every such curve was filed as active); inconclusive = small, poorly fitted or top-dose-only effect, or another doubt; inactive = flat fitted curve, though single readings scatter.

In experiment [1] the target is Lysosomal acid glucosylceramidase (Homo sapiens) (UniProt P04062). Nature of the experiment: Glucocerebrosidase-p2 (AID 348; in the data active = potency below about 10 µM; note: potency is the fitted concentration of half-maximal effect). The note with it: purified GBA, blue fluorogenic substrate, 40 min. The essentials: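 Normal human glucocerebrosidase (0.2 nM) with blue fluorogenic substrate (80 uM final) in citrate/phosphate pH 5.9 with 10mM sodium taurocholate, 0.01% tween-20; 40 min RT, NaOH/glycine stop; fluorescence Ex 365/Em 440; AC50 from a titration from 0.6 nM upwards.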

The nature of experiment [2]: AP1 Signaling Pathway (AID 357). Note: % is set by controls: 0 for no effect and ±100 for the full control effect. The note with it: ME-180 AP-1-bla reporter, EGF-induced, beta-lactamase ratio, 5 h; at 7.69 µM (top of the series) unless noted. Summed up: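 A ratiometric CCF4 readout (405 nm excitation; 460 and 530 nm emission) quantified AP-1-driven beta-lactamase in ME-180 cells after 5 h with compound and EC50 EGF; AC50 values were derived for activators and inhibitors.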

The target in experiment [3] is Cytochrome P450 1A2 (Homo sapiens) (UniProt P05177). Description: p450-cyp1a2 (AID 410; calls by dose curve; note: potency is the fitted concentration of half-maximal effect;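 for activity change, negative = inhibition: -100% = full effect of reference inhibitor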). The note with it: recombinant CYP1A2, luciferin-ME demethylation, luminescence; series mostly up to 11.4 µM. The essentials: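 Read-out is luminescence from luciferin produced by CYP1A2 demethylation of Luciferin-ME (100uM, at Km). Detection reagent stopped the 60 min NADPH-dependent reaction; signals were normalized to 57 uM furafylline.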

The nature of experiment [4]: Stat Signaling Pathway (AID 446).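 Note: ME-180 cervical cancer cells given 40 pM IL-6 alongside compound; SIE-controlled beta-lactamase reporter measured as 460/530 nm FRET emission ratio; % is set by controls: 0 for no effect and ±100 for the full control effect.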 Conditions: ME-180 SIE beta-lactamase reporter, IL-6 stimulated, 5 h; at 7.69 µM (top of the series) unless noted. The essentials:
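Compound effects on IL-6-induced STAT reporter activity were measured in ME-180 cells. After overnight culture, cells were co-treated with 40 pM IL-6 for 5 hrs before beta-lactamase substrate loading at room temperature.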

The target of experiment [5] is Glucocorticoid receptor (Homo sapiens) (UniProt P04150). Nature of the experiment: GR-GFP Redistribution (AID 450;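 active = compounds whose dose series gives a full or clear partial fitted curve of increased nuclear translocation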; note: potency is the fitted concentration of half-maximal effect). Conditions: U2OS GR-GFP nuclear translocation, laser cytometry, 2 h.
Experiment [6] has the same target. Description: GR-EFC Redistribution (AID 451; calls by dose curve; note: potency is the fitted concentration of half-maximal effect). The note with it: CHO-K1 GR-EFC translocation, beta-gal luminescence, 2 h. Summed up: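 Translocation of GR-ED fusion to nuclear EA restores b-gal, read by luminescence after 1 h room-temperature detection. Engineered CHO-K1 biosensor cells, 1,000/well, exposed 2 h at 37 C to titrations up to 46 uM final.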
The target in experiment [7] is Mitogen-activated protein kinase 10 (Mus musculus) (UniProt Q61831). Description: JNK3 AlphaScreen Assay (AID 530).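 Note: kinase came from lysate of stimulated human HepG2 cells; signal reports phosphorylation of biotinylated GST-cJun 1-79 at Ser73 with 10 µM ATP; % is set by controls: 0 for no effect and ±100 for the full control effect.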 The note with it: JNK3 lysate, c-Jun phosphorylation; series mostly up to 11.4 µM. The essentials: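 Kinase buffer: 20 mM Tris-HCl pH 7.6, 10 mM MgCl2, 1 mM DTT, 0.1 mM Na3VO4, 0.01% Tween-20; ATP 10 uM. Substrate biotin-GST-cJun(1-79), enzyme from activated HepG2 lysates. Detection by Ser73 phospho-antibody AlphaScreen.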
For orientation: Alpha assays give light when donor and acceptor beads are brought close together.

Experiment [8] has as its target 3',5'-cyclic-AMP phosphodiesterase 4B (Homo sapiens) (UniProt Q07343). Nature of the experiment: qHTS Assay for Inhibitors of PDE-IV (AID 607; active = well fitted activation curve with a large enough effect in the main read-out, with a control signal flat, not every such curve was filed as active; note: % of control where 0% means no effect). Conditions: HEK293 ACTOne CNG channel cells, membrane potential fluorescence; series mostly up to 22.9 µM. Summed up:
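ACTOne HEK293 cells carry a modified cAMP-gated CNG channel and express endogenous PDE4; plated 1000 cells/well, compounds up to 22.9 uM final. Membrane-potential dye fluorescence (ex 535/em 590) was read; parental cells received 10 uM forskolin + 100 uM RO 20-1724.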
On the technique in general: qHTS replaces the single test concentration by a dilution series.

Experiment [9] has as its target Cytochrome P450 3A4 (Homo sapiens) (UniProt P08684). Nature of the experiment: qHTS Assay for Activators of Cytochrome P450 3A4 (AID 885; active = well fitted curve in the direction sought with a large enough effect; an effect the other way counts as inactive or inconclusive; note: nearly all actives have a fitted effect of over 65% in size). The note with it: recombinant CYP3A4, Luciferin-PPXE luminescence, 60 min; series mostly up to 11.4 µM. Summed up:
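CYP3A4 activity: Luciferin-PPXE O-dealkylation, 25uM substrate, 200mM KPO4, RT throughout. Read-out is luciferase luminescence; higher values reflect activation.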

Experiment [10] deals with Cytochrome P450 2C19 (Homo sapiens) (UniProt P33261). Nature of the experiment: qHTS Assay for Inhibitors and Substrates of Cytochrome P450 2C19 (AID 899; active = well fitted curve in the direction sought with a large enough effect; an effect the other way counts as inactive or inconclusive; note: potency is the fitted concentration of half-maximal effect; nearly all actives have a fitted effect of over 60% in size). The note with it: recombinant CYP2C19, luciferin-H EGE luminescence; series mostly up to 11.4 µM. Summed up: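 Reactions contain 5nM enzyme, 10uM Luciferin-H EGE (KM) and 50mM KPO4; compound preincubates 10 min at 37C, NADPH regeneration starts turnover for 60 min. Luminescence after detection reagent gives activity.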

The nature of experiment [11]: qHTS Assay for Identification of Small Molecule Agonists for Hypoxia Response Element Signaling Pathway (AID 914; active = well fitted activation curve with a large enough effect in the signal ratio, with a control signal flat, not every such curve was filed as active; the % refers to the signal ratio; note: % of control where 0% means no effect). Conditions: ME-180 (cervical carcinoma) HRE-bla reporter, beta-lactamase ratio, CoCl2, 17 h; activation: stronger effect = higher value. Summed up:
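Positive modulation of EC50 CoCl2-induced hypoxia response element signaling is measured in ME-180 cells with a beta-lactamase reporter. Compounds are titrated, incubation runs 17 hours, and %Activity derives from the blue/green ratio.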

In experiment [12] the target is Cytochrome P450 2D6 (Homo sapiens) (UniProt P10635). Description: qHTS Assay for Inhibitors and Substrates of Cytochrome P450 2D6 (AID 891; active = well fitted curve in the direction sought with a large enough effect; an effect the other way counts as inactive or inconclusive; note: potency is the fitted concentration of half-maximal effect; nearly all actives have a fitted effect of over 60% in size). The note with it: recombinant CYP2D6, luciferin-ME EGE luminescence; series mostly up to 11.4 µM. The essentials:
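Luminescent read-out of luciferin formed by 5 nM human CYP2D6 demethylating 30 uM Luciferin-ME EGE (Km level) over 60 min at room temperature after NADPH regeneration addition. Data normalized to full inhibition by 1.43 uM quinidine.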

In experiment [13] the target is Cytochrome P450 3A4 (Homo sapiens) (UniProt P08684). Description: qHTS Assay for Inhibitors and Substrates of Cytochrome P450 3A4 (AID 884; active = well fitted curve in the direction sought with a large enough effect; an effect the other way counts as inactive or inconclusive; note: potency is the fitted concentration of half-maximal effect; nearly all actives have a fitted effect of over 50% in size). Conditions: recombinant CYP3A4, Luciferin-PPXE luminescence; series mostly up to 57.1 µM. The essentials:
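Luminescent readout of luciferin produced by CYP3A4 (20 nM) dealkylation of Luciferin-PPXE, 25 uM (its KM). NADPH-driven reaction ran 60 min at RT after 10 min compound preincubation; data scaled to 57 uM ketoconazole as 100% inhibition.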

A short description of experiment [14]: Confirmation and Secondary Assay for Modulators of Hemoglobin Beta Chain Splicing at IVS2 654 locus (AID 910; active = well fitted curve in the direction sought with a large enough effect; an effect the other way counts as inactive or inconclusive;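 note: HeLa cells stably carrying EGFP split by mutant beta-globin IVS2-654 intron; per-well total GFP intensity by laser scanning cytometry after 2-day treatment; % of control where 0% means no effect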). Conditions: HeLa EGFP-654 splicing reporter, GFP fluorescence, 48 h; series mostly up to 38.3 µM. Summed up:
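Readout: per-well total peak green fluorescence (488 nm ex, 500–520 nm em) from objects 5–250 µm, reflecting correct splicing of an EGFP-654 reporter. Compounds were applied for 2 days at 37 °C to overnight-plated HeLa EGFP-654 cells; controls were DMSO and 500 nM IVS2-654 PNA.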

The nature of experiment [15]: Confirmation and Secondary Assay for Modulators of Hemoglobin Beta Chain Splicing at IVS2 705 locus (AID 930; active = well fitted curve in the direction sought with a large enough effect; an effect the other way counts as inactive or inconclusive;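 note: HeLa cells stably expressing the EGFP-705 splicing reporter; GFP fluorescence per well restored by corrected splicing of the IVS2-705 intron in EGFP; % of control where 0% means no effect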). The note with it: HeLa EGFP-705 splicing reporter, GFP fluorescence, 48 h; series mostly up to 38.3 µM. The essentials: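 First, HeLa EGFP-705 cells are seeded at 500/well in Optimem with 2% FCS and left overnight. Next, compound or DMSO is added for 2 days. Finally wells are laser-scanned and total peak GFP intensity scored.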

Sequence of Lysosomal acid glucosylceramidase (Homo sapiens) (P04062 whole entry, looked up): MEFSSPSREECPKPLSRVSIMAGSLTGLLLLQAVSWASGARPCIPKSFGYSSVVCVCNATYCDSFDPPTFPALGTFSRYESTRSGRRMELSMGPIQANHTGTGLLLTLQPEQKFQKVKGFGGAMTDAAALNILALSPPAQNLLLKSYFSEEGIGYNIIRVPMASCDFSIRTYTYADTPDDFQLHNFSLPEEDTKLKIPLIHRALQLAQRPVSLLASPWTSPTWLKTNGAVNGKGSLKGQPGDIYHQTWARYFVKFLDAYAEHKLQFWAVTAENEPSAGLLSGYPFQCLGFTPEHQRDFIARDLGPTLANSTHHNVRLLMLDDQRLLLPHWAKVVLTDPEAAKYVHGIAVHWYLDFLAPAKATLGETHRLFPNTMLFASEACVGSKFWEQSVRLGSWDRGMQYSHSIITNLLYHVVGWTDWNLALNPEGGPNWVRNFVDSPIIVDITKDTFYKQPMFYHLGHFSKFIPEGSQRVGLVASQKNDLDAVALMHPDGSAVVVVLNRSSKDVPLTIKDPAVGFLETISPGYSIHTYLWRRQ
Sequence of Glucocorticoid receptor (Homo sapiens) (P04150 whole entry, looked up, the tested form may be a part): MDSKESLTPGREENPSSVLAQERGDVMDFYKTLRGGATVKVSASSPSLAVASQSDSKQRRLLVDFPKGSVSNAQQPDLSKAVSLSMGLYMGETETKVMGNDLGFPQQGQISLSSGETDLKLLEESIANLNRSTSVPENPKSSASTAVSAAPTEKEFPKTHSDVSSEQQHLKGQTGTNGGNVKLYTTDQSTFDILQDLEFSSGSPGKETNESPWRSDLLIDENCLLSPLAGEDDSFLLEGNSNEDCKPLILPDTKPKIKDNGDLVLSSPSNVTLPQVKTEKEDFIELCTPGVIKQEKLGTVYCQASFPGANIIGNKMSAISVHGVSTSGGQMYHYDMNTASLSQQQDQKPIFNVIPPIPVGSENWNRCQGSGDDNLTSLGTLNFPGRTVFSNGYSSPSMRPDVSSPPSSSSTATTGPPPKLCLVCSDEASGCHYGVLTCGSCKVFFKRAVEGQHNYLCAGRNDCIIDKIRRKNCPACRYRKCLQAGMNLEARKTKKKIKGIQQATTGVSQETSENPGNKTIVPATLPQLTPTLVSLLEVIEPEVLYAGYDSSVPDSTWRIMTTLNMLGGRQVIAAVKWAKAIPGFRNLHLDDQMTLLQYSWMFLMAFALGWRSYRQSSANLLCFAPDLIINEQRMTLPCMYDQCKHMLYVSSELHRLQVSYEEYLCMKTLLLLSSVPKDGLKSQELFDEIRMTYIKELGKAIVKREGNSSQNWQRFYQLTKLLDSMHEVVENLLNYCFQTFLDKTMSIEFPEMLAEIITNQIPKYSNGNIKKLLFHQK
Sequence of Cytochrome P450 2C19 (Homo sapiens) (P33261 whole entry, looked up): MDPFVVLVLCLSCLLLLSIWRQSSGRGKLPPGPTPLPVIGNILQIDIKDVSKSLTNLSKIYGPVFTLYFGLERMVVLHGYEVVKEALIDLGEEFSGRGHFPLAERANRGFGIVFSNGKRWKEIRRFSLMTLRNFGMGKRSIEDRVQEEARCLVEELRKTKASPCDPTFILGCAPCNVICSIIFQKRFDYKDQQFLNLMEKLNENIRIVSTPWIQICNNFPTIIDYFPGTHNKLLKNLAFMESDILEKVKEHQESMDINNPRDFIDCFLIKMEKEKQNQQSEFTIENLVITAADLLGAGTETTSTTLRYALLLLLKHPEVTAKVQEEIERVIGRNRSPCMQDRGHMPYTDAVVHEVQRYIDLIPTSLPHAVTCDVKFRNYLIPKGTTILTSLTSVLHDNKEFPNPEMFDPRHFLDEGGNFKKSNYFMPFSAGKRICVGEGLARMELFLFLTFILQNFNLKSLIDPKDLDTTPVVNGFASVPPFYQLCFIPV
Sequence of Cytochrome P450 1A2 (Homo sapiens) (P05177 whole entry, looked up): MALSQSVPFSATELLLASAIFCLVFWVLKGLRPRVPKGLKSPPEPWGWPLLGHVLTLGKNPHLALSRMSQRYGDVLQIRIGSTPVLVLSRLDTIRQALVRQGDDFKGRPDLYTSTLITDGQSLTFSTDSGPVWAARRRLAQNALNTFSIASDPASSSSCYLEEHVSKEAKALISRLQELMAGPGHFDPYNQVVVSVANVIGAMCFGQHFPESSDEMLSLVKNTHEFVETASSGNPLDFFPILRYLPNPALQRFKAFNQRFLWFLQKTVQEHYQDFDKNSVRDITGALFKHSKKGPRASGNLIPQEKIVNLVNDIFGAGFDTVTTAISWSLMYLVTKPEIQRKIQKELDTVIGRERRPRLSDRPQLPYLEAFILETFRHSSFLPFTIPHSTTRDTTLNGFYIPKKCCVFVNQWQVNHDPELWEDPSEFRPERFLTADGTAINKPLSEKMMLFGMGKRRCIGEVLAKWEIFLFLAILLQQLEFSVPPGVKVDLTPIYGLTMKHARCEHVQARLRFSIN
Sequence of Cytochrome P450 3A4 (Homo sapiens) (P08684 whole entry, looked up): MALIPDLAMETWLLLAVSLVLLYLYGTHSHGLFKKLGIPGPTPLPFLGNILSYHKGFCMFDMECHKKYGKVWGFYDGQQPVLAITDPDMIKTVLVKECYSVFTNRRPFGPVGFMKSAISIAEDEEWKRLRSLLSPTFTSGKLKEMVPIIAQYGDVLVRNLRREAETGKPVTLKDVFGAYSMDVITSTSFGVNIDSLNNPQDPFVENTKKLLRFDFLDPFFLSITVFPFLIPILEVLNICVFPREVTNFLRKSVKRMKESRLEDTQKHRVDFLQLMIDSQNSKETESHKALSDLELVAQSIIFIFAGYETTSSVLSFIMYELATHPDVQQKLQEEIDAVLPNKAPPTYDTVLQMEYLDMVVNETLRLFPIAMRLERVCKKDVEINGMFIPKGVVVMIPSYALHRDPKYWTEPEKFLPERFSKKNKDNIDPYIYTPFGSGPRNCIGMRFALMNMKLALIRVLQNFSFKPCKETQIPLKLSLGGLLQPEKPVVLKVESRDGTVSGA
Sequence of 3',5'-cyclic-AMP phosphodiesterase 4B (Homo sapiens) (Q07343 whole entry, looked up): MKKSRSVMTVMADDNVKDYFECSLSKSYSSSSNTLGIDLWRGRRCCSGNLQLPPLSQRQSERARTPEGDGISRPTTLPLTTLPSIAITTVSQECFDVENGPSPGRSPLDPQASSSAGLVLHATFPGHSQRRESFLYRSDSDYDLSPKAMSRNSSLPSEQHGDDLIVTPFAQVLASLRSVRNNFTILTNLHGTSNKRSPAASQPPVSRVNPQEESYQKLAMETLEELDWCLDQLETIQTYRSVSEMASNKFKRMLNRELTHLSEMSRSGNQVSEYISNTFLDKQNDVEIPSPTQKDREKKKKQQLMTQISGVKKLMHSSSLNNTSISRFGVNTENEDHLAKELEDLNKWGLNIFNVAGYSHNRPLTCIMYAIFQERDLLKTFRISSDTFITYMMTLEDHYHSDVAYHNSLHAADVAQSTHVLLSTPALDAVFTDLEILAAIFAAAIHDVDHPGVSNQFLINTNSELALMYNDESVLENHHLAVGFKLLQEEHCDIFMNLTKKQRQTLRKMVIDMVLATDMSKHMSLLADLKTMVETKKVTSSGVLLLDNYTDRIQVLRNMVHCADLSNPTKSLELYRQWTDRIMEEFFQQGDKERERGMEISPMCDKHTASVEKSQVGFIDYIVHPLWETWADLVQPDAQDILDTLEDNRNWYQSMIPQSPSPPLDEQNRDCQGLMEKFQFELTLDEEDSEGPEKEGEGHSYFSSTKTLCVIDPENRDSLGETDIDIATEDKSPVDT
Sequence of Cytochrome P450 2D6 (Homo sapiens) (P10635 whole entry, looked up): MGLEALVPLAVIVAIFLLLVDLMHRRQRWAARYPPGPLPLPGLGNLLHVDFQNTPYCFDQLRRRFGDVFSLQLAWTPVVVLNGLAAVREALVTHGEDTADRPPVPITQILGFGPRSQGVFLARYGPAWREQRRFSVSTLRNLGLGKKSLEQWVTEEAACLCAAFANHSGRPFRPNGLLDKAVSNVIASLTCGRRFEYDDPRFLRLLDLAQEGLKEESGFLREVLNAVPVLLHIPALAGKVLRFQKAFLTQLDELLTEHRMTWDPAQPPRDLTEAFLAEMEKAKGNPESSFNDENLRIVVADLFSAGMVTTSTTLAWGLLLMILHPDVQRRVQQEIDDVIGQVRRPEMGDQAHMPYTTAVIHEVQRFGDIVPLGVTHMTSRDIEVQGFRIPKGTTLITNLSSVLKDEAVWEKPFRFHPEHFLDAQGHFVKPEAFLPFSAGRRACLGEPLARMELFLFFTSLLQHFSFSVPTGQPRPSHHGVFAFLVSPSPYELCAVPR

`O=C(O)CCNc1ncnc2nc[nH]c12`: the Potency in [1] was > 11.4 µM; in [5], > 46 µM; in experiment [6] it was > 9.22 µM. Further, in experiment [2], the activity change, negative = inhibition was 8.82%. For the same molecule, the Potency result in experiment [3], in experiment [7] and in [8] was “inactive” in each case. The activity, negative = inhibition in [4] is -5.64%.
Take `N#CCCn1c(=O)c(-c2ccccc2)nc2cnc(OCc3ccccc3)nc21`: the Potency is > 11.4 µM in experiment [1], 3.16 µM (active) in experiment [3], > 9.22 µM in experiment [5] and > 46 µM in experiment [6]. Besides, in experiment [2], the activity change, negative = inhibition was -17.7%. For the same molecule, the activity, negative = inhibition in experiment [4] is -1.68%. The Potency result in [7] and in [8] was “inactive” throughout.
`N[C@@H](CC1=CS(=O)(=O)c2ccc(Cl)cc21)C(=O)O`: the Potency in [1] was > 11.4 µM; in [3] it was 0.398 µM (active); in experiment [5], > 46 µM; in experiment [6], > 9.22 µM. Also, the activity change, negative = inhibition in experiment [2] is -5.74%. Also, the activity, negative = inhibition in [4] was -1.77%. In addition, the Potency result in experiment [7], in [8] and in [9] was “inactive” each time.
For the molecule `Clc1ccc(Cl)c(Nc2ccnc(SCc3ccccc3)n2)c1`, the Potency in experiment [1] is > 11.4 µM; in experiment [3], 0.501 µM (active); in experiment [5], > 46 µM; in [6] it was > 9.22 µM; in [10], 5.01 µM (active). The activity change, negative = inhibition in [2] is 1.81%. Moreover, the activity, negative = inhibition in experiment [4] is 0.24%. Also, the Potency entry in experiment [7], in experiment [8] and in [9] was “inactive” each time. Moreover, the activation in experiment [11] was -13.8%.
Turning to `Cc1ccc2ccccc2c1CSc1nc(N)nc2c1ncn2CC(C)C`, the Potency is > 11.4 µM in experiment [1]; > 46 µM in experiment [5]; > 9.22 µM in experiment [6]; 3.98 µM (active) in [12]; 3.98 µM (active) in experiment [10]. In addition, the activity change, negative = inhibition was -11.7% in [2] and -20.8% [at 2.29 µM] in [3]. Moreover, the activity, negative = inhibition in [4] was -19.8%. The Potency entry in experiment [7] and in [8] was “inactive” in each case.
As for `COc1ccccc1-c1ccc2ncnc(NCc3cccnc3)c2c1`, the Potency in experiment [1] was > 11.4 µM; in [3], 0.794 µM (active); in experiment [5], > 46 µM; in experiment [6], > 46 µM; in experiment [13] it was 0.631 µM (active); in [12], 7.94 µM (active). In experiment [10], the Potency is 0.0079 µM (active). Moreover, the activity change, negative = inhibition in experiment [2] was -18.5%. Besides, in experiment [4], the activity, negative = inhibition is -19.8%. The Potency entry in experiment [7], in experiment [8] and in [9] was “inactive” throughout. In addition, the result in experiment [14] and in experiment [15] was inactive.
Consider `C[C@H](NC(=O)c1ccc(Cl)c(Cl)c1)c1ccc(-c2ccccc2)cc1`, for which the Potency in experiment [1] was > 11.4 µM; in experiment [3], 0.631 µM (active); in experiment [5], > 46 µM; in experiment [6] it was > 9.22 µM; in experiment [10] it was 1.26 µM (active). Further, the activity change, negative = inhibition in experiment [2] is -14.7%. Moreover, the activity, negative = inhibition in experiment [4] is -12.5%. Moreover, the Potency result in [7] and in [8] was “inactive” in each case.
